Assay results reported in PubChem BioAssay (NCATS).
Inconclusive results are not listed. The source made the active and inactive calls. Unless noted, calls come from the whole dose curve.

What was measured:
[1] = Confirmatory qHTS to identify inhibitors of SARS-CoV-2 cell entry (AID 1645844); conditions: SARS-CoV-2 pseudotyped particle cell entry, luciferase; series mostly up to 57.2 µM; note: potency is the fitted concentration of half-maximal effect; nearly all actives have a fitted effect of over 45% in size
Outline: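 HEK293-ACE2 cells were pretreated 1 h with compound, then infected with MLV-based pseudoparticles bearing C-terminally truncated Wuhan-Hu-1 spike for 48 h at 37C; luciferase luminescence normalized to spike PP and bald PP wells.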

[2] = Cytotoxicity counterscreen for inhibitors of SARS-CoV-2 cell entry (AID 1645845); conditions: cell viability (SARS-CoV-2 entry assay cells); series mostly up to 57.1 µM; note: nearly all actives have a fitted effect of over 50% in size; for activity change, negative = cytotoxicity: % is set by controls: 0 for no effect and ±100 for the full control effect
Outline: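 HEK293-ACE2 cells (Expi293F stably expressing human ACE2) seeded overnight, then compound for 1 h plus 48 h at 37C. Viability as ATP content by luminescence; normalized to wells with cells and media-only wells.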

[3] = Primary qHTS to identify inhibitors of SARS-CoV-2 cell entry (AID 1645846); conditions: SARS-CoV-2 pseudovirus cell entry assay, luminescence; activity change, negative = inhibition: at 57.1 µM (top of the series) unless noted; note: nearly all actives have a fitted effect of over 45% in size; note: potency is the fitted concentration of half-maximal effect
Outline: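 HEK293 cells stably expressing human ACE2, pre-treated 1 h with compound, then infected with MLV particles pseudotyped with Wuhan-Hu-1 spike (C-terminal 19-aa truncation). Luciferase luminescence after 48 h at 37 °C, normalised to spike PP and bald PP.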

[4] = VSVG counterscreen qHTS to identify inhibitors of SARS-CoV-2 cell entry (AID 1645847); conditions: VSV-G pseudotyped particle entry, luciferase; series mostly up to 57.2 µM; note: nearly all actives have a fitted effect of over 65% in size; note: potency is the fitted concentration of half-maximal effect; for activity change, negative = inhibition: % is set by controls: 0 for no effect and ±100 for the full control effect
Outline: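 HEK293-ACE2 cells (Expi293F, human ACE2) pretreated 1 h with compound, then infected with MLV-based VSV-G pseudotyped particles for 48 h at 37 C; luciferase luminescence normalized to VSV-G PP and bald PP wells.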

[5] = target: Cytochrome P450 2D6 (Homo sapiens) (UniProt P10635); assay: Cytochrome P450 family 2 subfamily D member 6 (CYP2D6) small molecule antagonists: luciferase biochemical (cell-free) qHTS assay (AID 1645840; active = well fitted curve in the direction sought with a large enough effect in the repeat runs; an effect the other way counts as inactive or inconclusive; note: % is set by controls: 0 for no effect and ±100 for the full control effect; nearly all actives have a fitted effect of over 55% in size); conditions: P450-Glo CYP2D6 enzyme, luciferin luminescence, 1 h; series mostly up to 57.4 µM
Chain of Cytochrome P450 2D6 (Homo sapiens) (P10635 whole entry, looked up): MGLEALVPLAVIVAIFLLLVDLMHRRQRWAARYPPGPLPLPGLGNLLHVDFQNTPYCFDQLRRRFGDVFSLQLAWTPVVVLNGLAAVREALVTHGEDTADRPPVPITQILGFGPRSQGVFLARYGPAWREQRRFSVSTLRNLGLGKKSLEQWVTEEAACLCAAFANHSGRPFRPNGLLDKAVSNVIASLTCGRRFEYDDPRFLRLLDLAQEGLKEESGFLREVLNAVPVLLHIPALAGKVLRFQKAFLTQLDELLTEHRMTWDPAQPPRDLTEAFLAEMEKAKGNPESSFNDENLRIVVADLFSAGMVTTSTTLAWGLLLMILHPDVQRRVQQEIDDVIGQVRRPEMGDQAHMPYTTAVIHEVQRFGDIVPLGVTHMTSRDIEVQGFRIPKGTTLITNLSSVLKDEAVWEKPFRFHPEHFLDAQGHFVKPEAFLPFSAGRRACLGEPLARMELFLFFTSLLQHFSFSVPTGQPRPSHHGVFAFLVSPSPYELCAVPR
Outline: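 P450-Glo luminescent screen: recombinant CYP2D6 enzyme–proluciferin substrate mix preincubated with compound 10 min at room temperature, then NADPH regeneration added for 1 h at room temperature. Detection reagent added for 20 min; luciferin light read as relative luminescence units.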

[6] = target: Cytochrome P450 2C9 (Homo sapiens) (UniProt P11712); assay: Cytochrome P450 family 2 subfamily C member 9 (CYP2C9) small molecule antagonists: luciferase biochemical (cell-free) qHTS assay (AID 1645842; active = well fitted curve in the direction sought with a large enough effect in the repeat runs; an effect the other way counts as inactive or inconclusive; note: nearly all actives have a fitted effect of over 55% in size; note: potency is the fitted concentration of half-maximal effect; for activity change, negative = inhibition: % is set by controls: 0 for no effect and ±100 for the full control effect); conditions: P450-Glo CYP2C9 enzyme assay, luciferin luminescence; series mostly up to 57.4 µM
Chain of Cytochrome P450 2C9 (Homo sapiens) (P11712 whole entry, looked up): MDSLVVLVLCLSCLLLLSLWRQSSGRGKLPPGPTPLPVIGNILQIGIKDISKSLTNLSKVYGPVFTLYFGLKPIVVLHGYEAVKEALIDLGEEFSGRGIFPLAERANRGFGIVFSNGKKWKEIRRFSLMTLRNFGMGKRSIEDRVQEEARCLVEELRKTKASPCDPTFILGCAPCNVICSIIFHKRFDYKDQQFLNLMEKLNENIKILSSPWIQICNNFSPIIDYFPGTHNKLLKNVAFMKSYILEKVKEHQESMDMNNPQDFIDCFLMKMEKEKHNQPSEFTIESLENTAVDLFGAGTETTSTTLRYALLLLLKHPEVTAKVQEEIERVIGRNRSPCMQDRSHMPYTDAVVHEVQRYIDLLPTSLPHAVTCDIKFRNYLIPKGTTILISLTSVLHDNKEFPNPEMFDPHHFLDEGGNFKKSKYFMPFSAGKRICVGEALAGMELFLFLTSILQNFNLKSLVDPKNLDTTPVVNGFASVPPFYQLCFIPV
Outline: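 Luminescence, after 20 min with luciferin detection reagent, reflected CYP2C9 turnover during a 1 h NADPH-driven reaction at 37C. Enzyme-substrate mix contained 0.4% bovine serum albumin and was preincubated with compound 10 min at room temperature.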

With `C[C@H]1COCCN1c1cc(C2(S(=O)(=O)C3CC3)CC2)nc(-c2ccc(NC(=S)NCCO)cc2)n1` the Potency [1] was 764 nM (active), the Potency [2] was “inactive” and the activity change, negative = inhibition [3] was -79.3%. For the same compound, the Potency [4] was 304 nM (active).
In the case of `O=C(O)c1ccc(-c2c[nH]c3ncc(-c4ccccc4)cc23)cc1C1CCCC1`, the Potency [1] was 1360 nM (active), the Potency [2] was “inactive” and the Potency [3] was 2820 nM (active). The Potency [4] was 541 nM (active).
With `Cc1cc(/C=c2/sc3nc4ccccc4n3c2=O)c(C)n1-c1ccccc1` the Potency [1] was 34.1 nM (active), the Potency [2] was “inactive” and the activity change, negative = inhibition [3] was -93.9%. For the same compound, the Potency [4] was 68.1 nM (active).
In the case of `CCOC(=O)/C=C/[C@H](C[C@@H]1CCNC1=O)NC(=O)[C@@H](CC(=O)[C@@H](NC(=O)c1cc(C)on1)C(C)C)Cc1ccc(F)cc1`, the Potency [5] was “inactive” and the Potency [6] was 4770 nM (active).
With `CCN(CC)N(O)N=O` the Potency [5] was “inactive” and the Potency [6] was “inactive”.
For `Cc1c(-c2ccc(-c3ccccc3F)cc2)nc2ccc(F)cc2c1C(=O)O`, the Potency [1] was 108 nM (active), the Potency [2] was “inactive” and the activity change, negative = inhibition [3] was -89.2%. The Potency [4] was 136 nM (active).
With `O=c1[nH]c([C@@H]2CCCN2)nc2c1oc1ccc(Cl)cc12` the Potency [1] was 5410 nM (active), the Potency [2] was “inactive” and the Potency [4] was 7640 nM (active).
With `Nc1nc(-c2nn(Cc3ccccc3F)c3ncccc23)ncc1C1CC1` the Potency [1] was 5410 nM (active) and the Potency [4] was 12100 nM (active).
In the case of `C=CC(=O)N1CC[C@@H](Oc2nc(Nc3ccc(N4CCC(N5CCN(C)CC5)CC4)cc3)c(C(N)=O)nc2CC)C1`, the Potency [1] was 2350 nM (active) and the Potency [4] was 5270 nM (active).
With `NC(=O)c1ccccc1Nc1ccnc(Nc2cccc(O)c2)n1` the Potency [1] was 9610 nM (active), the Potency [3] was 8910 nM (active) and the Potency [4] was 7640 nM (active).
For `CS(=O)(=O)c1ccc(-c2cnc(NCc3ccco3)n3cnnc23)cc1`, the Potency [1] was 27100 nM (active), the activity change, negative = inhibition [3] was -43.5% and the Potency [4] was “inactive”.
In the case of `O=C1NC(=O)C(c2cnc3ccccn23)=C1c1cn2c3c(cc(F)cc13)CN(C(=O)N1CCCCC1)CC2`, the Potency [1] was 2150 nM (active) and the Potency [4] was 152 nM (active).
In the case of `CN(C)CCCOc1ccc(-c2ccc3ncc4c(c3c2)n(C2CCOCC2)c(=O)n4C)cn1`, the Potency [1] was 5910 nM (active) and the Potency [4] was 2350 nM (active).
For `CN(C)CCN1C(=O)c2cccc3cc(NC(N)=O)cc(c23)C1=O`, the Potency [1] was 9610 nM (active), the Potency [3] was 7080 nM (active) and the Potency [4] was 12100 nM (active).
For `CC(C)c1cc(CNc2nc(Nc3cc(C4CC4)[nH]n3)cc(N3CCN(C)CC3)n2)on1`, the Potency [1] was 215 nM (active), the Potency [3] was 2510 nM (active) and the Potency [4] was 541 nM (active).
In the case of `COc1ccc(-c2ccc3c(N4CCOC[C@@H]4C)nc(N4CCOC[C@@H]4C)nc3n2)cc1CO`, the Potency [1] was 681 nM (active), the Potency [3] was 1000 nM (active) and the Potency [4] was 429 nM (active).
In the case of `CC#CC(=O)N1CC[C@@H](n2c(=O)n(-c3ccc(Oc4ccccc4)cc3)c3c(N)ncnc32)C1`, the Potency [1] was 21500 nM (active) and the activity change, negative = inhibition [3] was -99%.
For `CCNC(=O)Nc1ccc(-c2nc3c(c(N4CCOC[C@@H]4C)n2)CCN(C2COC2)C3)cc1`, the Potency [1] was 12100 nM (active) and the Potency [3] was 10000 nM (active).
In the case of `CC[C@]12C=CCN3CC[C@@]4(c5cc([C@@]6(C(=O)OC)C[C@H]7C[C@@H](C(C)(F)F)CN(Cc8c6[nH]c6ccccc86)C7)c(OC)cc5N(C)[C@H]4[C@@](O)(C(=O)OC)[C@@H]1OC(C)=O)[C@@H]32`, the Potency [1] was 359 nM (active), the activity change, negative = inhibition [3] was -76.7% [at 19 µM] and the Potency [4] was 127 nM (active).
With `CC[C@]1(O)CC2CN(CCc3c([nH]c4ccccc34)[C@@](C(=O)OC)(c3cc4c(cc3OC)N(C)[C@H]3[C@@](O)(C(=O)OC)[C@H](OC(C)=O)[C@]5(CC)C=CCN6CC[C@]43[C@@H]65)C2)C1` (stereo partly specified) the Potency [1] was 4.3 nM (active) and the Potency [4] was 38.3 nM (active).
For `COCCNCc1ccc(-c2cc3nccc(Oc4ccc(NC(=S)NC(=O)Cc5ccc(F)cc5)cc4F)c3s2)nc1`, the Potency [1] was 3830 nM (active) and the Potency [4] was 1360 nM (active).
For `CNCCCOc1cc(F)c(-c2c(Cl)nc3ncnn3c2N[C@@H](C)C(F)(F)F)c(F)c1`, the Potency [1] was 1210 nM (active), the activity change, negative = inhibition [3] was -85.4% and the Potency [4] was 121 nM (active).
For `CC(=O)c1ccc2c(c1)c1cc(C(C)=O)ccc1n2CCNC(C)C`, the Potency [1] was 54.1 nM (active) and the Potency [4] was 136 nM (active).
In the case of `C=CC(=O)N1CCC(Oc2cc3c(Nc4ccc(Cl)c(Cl)c4F)ncnc3cc2OC)CC1`, the Potency [1] was 1360 nM (active), the Potency [2] was “inactive” and the Potency [4] was 961 nM (active).
With `COc1cccc2c1C(=O)c1c(O)c3c(c(O)c1C2=O)C[C@@](O)(/C(CO)=N/NC(=O)CCCCCN1C(=O)C=CC1=O)C[C@@H]3O[C@H]1C[C@H](N)[C@H](O)[C@H](C)O1` the Potency [1] was 429 nM (active), the Potency [3] was 1000 nM (active) and the Potency [4] was 341 nM (active).
In the case of `c1cc(Nc2cc(C3CC3)[nH]n2)nc(Nc2ccc3nc[nH]c3c2)n1`, the Potency [1] was 192 nM (active), the activity change, negative = inhibition [3] was -94.9% and the Potency [4] was 242 nM (active).
In the case of `CC[C@@]1(O)C(=O)OCc2c1cc1n(c2=O)Cc2c-1nc1ccccc1c2CCNC(C)C`, the Potency [1] was 5.4 nM (active), the activity change, negative = cytotoxicity [2] was -47.2% [at 5.25 µM] (inactive) and the Potency [4] was 6.1 nM (active).
In the case of `CO[C@@H]1[C@@H](O)[C@H](O)[C@@H](n2c3c(Cl)cccc3c3c4c(c5c6cccc(Cl)c6[nH]c5c32)C(=O)NC4=O)O[C@H]1CO`, the Potency [1] was 961 nM (active), the Potency [3] was 1000 nM (active) and the Potency [4] was 857 nM (active).
For `CS(=O)(=O)N1CCC(NC(=O)c2[nH]ncc2NC(=O)c2c(Cl)cccc2Cl)CC1`, the Potency [1] was 34.1 nM (active), the activity change, negative = inhibition [3] was -94.8% and the Potency [4] was 96.1 nM (active).
With `C[C@@]1(c2ncncc2F)NC(=O)c2cc(-c3cn[nH]c3)ccc21` the Potency [1] was 3040 nM (active), the Potency [2] was “inactive” and the Potency [4] was 4820 nM (active).
For `O=C1NC(=O)[C@@H](c2c[nH]c3ccccc23)[C@H]1c1cn2c3c(cccc13)CCC2`, the Potency [1] was 7640 nM (active) and the Potency [4] was 1520 nM (active).
In the case of `O=C(Nc1ccnc(NC(=O)C2CC2)c1)c1c(Cl)cccc1Cl`, the Potency [1] was 1920 nM (active), the activity change, negative = inhibition [3] was -97% and the Potency [4] was 2710 nM (active).
For `COc1ccc(N(C)c2nc(C)nc3ccccc23)cc1`, the Potency [1] was 6810 nM (active), the activity change, negative = inhibition [3] was -80.5% and the Potency [4] was 4820 nM (active).
